PubChem BioAssay (Tox21)
Inconclusive results are not listed. Values without a mark were called inactive. Calls of active or inactive are those of the source. Calls follow the shape of the dose curve; as a rule, active = well fitted cell-killing curve with a large enough effect in the repeat runs; inconclusive = weak or mixed curves; inactive = flat fitted curve, though single readings scatter.

Assay: qHTS RealTime-Glo MT Cell Viability Assay in HepG2 cells - 24 hour (AID 1224867); also: nearly all actives have a fitted effect of over 50% in size
Details: RealTime-Glo luminescence; series mostly up to 76.8 µM
Description: U.S. Tox21 Program National Center for Advancing Translational Sciences [NCATS] NIH Chemical Genomics Center [NCGC] U.S. Environmental Protection Agency [EPA] National Institutes of Environmental Health Sciences [NIEHS] National Toxicology Program [NTP] U.S. Food and Drug Administration [FDA] Tox21 Assay Overview: Measure of cell viability is critical in the cell-base assay. Analysis of cell viability is necessary for the characterization of cell responses to cytotoxic drugs and environmental stress. A RealTime-Glo MT Cell Viability Assay to monitor cell viability in real time of continues cell culture during 40 hours of compound treatment was used to screen Tox21 10K library compounds in HepG2 cells. The RealTime-Glo MT Cell Viability Assay is a nonlytic, homogeneous, bioluminescent method to measure cell viability in real time using a simple, plate-based method. The assay involves adding NanoLuc luciferase and a cell-permeant prosubstrate to cells in culture. Viable cells reduce the proprietary prosubstrate to generate a substrate for NanoLuc luciferase. This substrate diffuses from cells into the surrounding culture medium, where it is rapidly used by the NanoLuc Enzyme to produce a luminescent signal. The signal correlates with the number of viable cells, making the assay well suited for cytotoxicity studies.
Tox21 Assay Protocol Summary: The mixture of HepG2 cell suspension and reagents were dispensed at 600cells/6 ul/well in 1536-well tissue culture treated black solid bottom plates using a Multidrop dispenser. After the assay plates were incubated at a 37 C/5% CO2 incubator for 5 hours, 23 nL of compounds dissolved in DMSO, positive and negative controls was transferred to the assay plate by a pintool work station. The plates were incubated at 37 C for 40 hours. The luminescence intensity were measured at 0h, 8h, 16h, 24h, 32h and 40h time points using ViewLux plate reader during compound treatment.
% is scaled to controls: 0 for no effect and ±100 for the full control effect.

SMILES	activity change, negative = cytotoxicity	outcome
N[C@@H](COP(=O)(O)O)C(=O)O	0.52% [at 15.8 µM]	–
CC(C)(C)OC(=O)c1ccc(O)cc1	–	inactive
Cc1ccsc1/C=C/C1=NCCCN1C	–	inactive
COc1ccc(OC)c(Cl)c1	–	inactive
O=S(=O)(O)c1ccc2cc(O)c(S(=O)(=O)O)cc2c1	–	inactive
CN(C)c1ccc(C=O)cc1	–	inactive
CCCCCCCCOS(=O)(=O)O	–	inactive
Cc1ccc(S(=O)(=O)O)c(C)c1	–	inactive
CCOc1cc(NC(C)=O)ccc1C(=O)OC	–	inactive
O=C(c1ccc(O)cc1)c1ccc(O)c(O)c1O	–	inactive
CC(C)CCCC(C)(C)O	–	inactive
C[C@@H](O)[C@H]1C(=O)N2C(C(=O)O)=C(SCCN=CN)C[C@H]12	–	inactive
CCCOC(OCCC)OCCC	–	inactive
Oc1cn2c(n1)Nc1ccc(Cl)c(Cl)c1C2	-0.765% [at 15.8 µM]	–
Nc1ccc(S(=O)(=O)Nc2ccc(Cl)nn2)cc1	–	inactive
NCCS	–	inactive
CC(S)C(=O)NCC(=O)O (stereo not given)	–	inactive
O=C1c2cccc3c2[C@H](CCC3)CN1[C@@H]1CN2CCC1CC2	–	inactive
Cc1ccccc1OCC(O)CO (stereo not given)	–	inactive
C=C1CC/C=C(\C)CC[C@@H]2[C@@H]1CC2(C)C	–	inactive

SMILES	activity change, negative = cytotoxicity	outcome
CCCCCCCCCCl	–	inactive
CCCCN	–	inactive
CC1(CO)CN(c2ccccc2)NC1=O (stereo not given)	–	inactive
CNS(=O)(=O)CCc1ccc2[nH]cc(C3CCN(C)CC3)c2c1	–	inactive
CCC(CC)CO	–	inactive
C=CC(OCC)OCC	–	inactive
C#CC(C)N(C)C(=O)Nc1ccc(Cl)cc1 (stereo not given)	–	inactive
CCCCNc1ccc(C(=O)OCCN(C)C)cc1	–	inactive
CC(C)(C)NC(N)=O	–	inactive
Cc1cccc(OCC(O)CNC(C)(C)C)c1C (stereo not given)	–	inactive
O=C1c2ccccc2C(=O)N1CCl	–	inactive
CC(C)C[C@H](NC(=O)CNC(=O)[C@H](Cc1ccc(O)cc1)NC(=O)[C@H](CO)NC(=O)[C@H](Cc1c[nH]c2ccccc12)NC(=O)[C@H](Cc1cnc[nH]1)NC(=O)[C@@H]1CCC(=O)N1)C(=O)N[C@@H](CCCN=C(N)N)C(=O)N1CCC[C@H]1C(=O)NCC(N)=O (stereo in doubt)	–	inactive
CC(=O)/C=C/C1C(C)=CCC(C)C1(C)C (stereo not given)	–	inactive
Cc1cccc2nccnc12	–	inactive
CCCCCCCCSCC	–	inactive
CC(C)NCC(O)COc1cccc2[nH]ccc12 (stereo not given)	–	inactive
CCCCCCCCC1CCC(=O)O1 (stereo not given)	–	inactive
O=C1O[C@@H]2[C@@H](O)[C@H](O)O[C@@H]2[C@H]1O	–	inactive
NS(=O)(=O)c1ccc(NC(=O)CCC(=O)O)cc1	–	inactive
CCCCCCCC/C=C\CCCCCCCC(=O)OCCCC	2.67% [at 15.8 µM]	–
